For 15 molecules, outcome and Potency results are on record in PubChem BioAssay (NCATS).

SMILES strings stand for the structures. Results filed as inconclusive are left out. Activity calls are given as the source filed them. Calls follow the shape of the dose curve; as a rule, active = well fitted curve in the direction sought with a large enough effect; inconclusive = small, poorly fitted or top-dose-only effect, or another doubt; inactive = no such curve, though single readings can be large; an effect the other way counts as inactive or inconclusive.

Assay [1] in a line: Inflammasome Signaling qHTS Counterscreen: IL-1-beta AlphaLISA counterscreen against the NCATS CANVASS Library (AID 1347381).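 Also: cell-free check with purified IL-1β in medium and no THP-1 cells; series mostly up to about 57 µM.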 The method, boiled down: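 Here, no cellular stimulation occurs; compounds in an 11-point series meet 4 pg purified IL-1-beta directly. Bead-based AlphaLISA detection follows (1 h acceptor/antibody, then 30 min donor, dark, room temperature), with excitation at 680 nm.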

Assay [2] can be described thus: Cytotoxicity qHTS for assessment of Hepg2 cells membrane integrity screened against the NCATS CANVASS Library (AID 1347387). The method, boiled down:
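LDH release read by fluorescence (560 nm ex/590 nm em) after CytoTox-ONE addition and 10 min RT; signal tracks lysed cells. HepG2, 2000 cells/well, plated overnight; compound 5 hr, 37C, 5% CO2, final 0.59 nM - 46 uM, 11 points.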
On the technique in general: Quantitative high-throughput screening tests each substance at several concentrations.

Assay [3] can be described thus: qHTS for Activators of p53 Stress Response Pathway screened against the NCATS CANVASS Library (AID 1347388). The method, boiled down:
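p53RE-bla HCT-116 cells (4000/well) were pre-incubated for 5 h, then treated with compound (11 points) for 16 h at 37C. After 2 h with CCF4, the 460/530 nm ratio gave reporter activation; CellTiter-Glo measured viability.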

Assay [4] in a line: qHTS assay for small molecule disruptors of mitochondrial membrane potential screened against the NCATS CANVASS Library (AID 1347389). Also: series mostly up to about 46 µM; nearly all actives have a fitted effect of over 60% in size. The method in brief:
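Red/green fluorescence ratio read-out: J-aggregates ex 540/em 590 nm, monomers ex 490/em 535 nm. HepG2, 1 hr compound treatment, then 30 min Mito-MPS dye at 37C. 11-pt qHTS concentration series.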

Assay [5] in a line: Secretion counterscreen for inhibitors of the SERCaMP assay screened against the NCATS CANVASS Library (AID 1347390).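 Also: light from luciferase secreted into medium read as a measure of general secretion; series mostly up to about 77 µM.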 The method, boiled down: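 Natural products are titrated in an 11-point series up to 77 uM onto SH-SY5Y-GLuc STOP cells for 20 h. Secreted reporter activity is measured as coelenterazine-driven luminescence, with Brefeldin A on each plate.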
Assay [6] is described as follows: qHTS for activators of Nrf2/ARE signaling pathway screened against the NCATS CANVASS Library (AID 1347391). Also: nearly all actives have a fitted effect of over 60% in size. The method, boiled down:
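HepG2 ARE-bla; cpd 11-pt qHTS, 16 h 37C/5% CO2; CCF4 substrate 2 h RT; read ex 405 / em 460 + 530 nm. Viability by CellTiter-Glo luminescence, 30 min RT.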

Assay [7] in a line: qHTS for activators of dead-cell proteases activity screened against the NCATS CANVASS Library (AID 1347392).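 Also: luminescence from protease leaking out of membrane-damaged cells cleaving impermeant substrate; rising signal means more cytotoxicity.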 The method in brief:
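HepG2, 2000 cells/well, 18 h attach; cpd 11-pt, 5 h 37C 5% CO2; CytoTox-Glo (AAF-aminoluciferin) 15 min RT; luminescence read.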

A short description of assay [8]: qHTS for inhibitors of ER calcium dysfunction: SERCaMP assay screened against the NCATS CANVASS Library (AID 1347393).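 Also: series mostly up to about 77 µM; lower secreted reporter signal means inhibitor of ER calcium depletion; nearly all actives have a fitted effect of over 40% in size.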 The method in brief:
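SH-SY5Y GLuc-SERCaMP, 1000 cells/well, 4 h attach; cpd 16 h, 37C/5% CO2; thapsigargin (added as 6x 600 nM) 4 h; coelenterazine; luminescence. Reduced reporter release = ER Ca stabilization.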

Assay [9] in a line: Vero-766 cells viability qHTS against the NCATS CANVASS Library: Counterscreen for Zika virus inhibition assay (AID 1347394). Also: series mostly up to about 46 µM; nearly all actives have a fitted effect of over 60% in size. The method in brief:
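Counterscreen for toxicity: Vero 766 cells exposed 72 h to an 11-point compound series, viability by CellTiter-Glo.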

Assay [10] is described as follows: qHTS for inhibitors of Wild type Zika virus screened against the NCATS CANVASS Library (AID 1347396).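 Also: ATP luminescence of surviving cells so rescue from viral cell killing; series mostly up to about 46 µM.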 The method in brief: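 Protection against wild-type Zika cytopathic effect is measured in African green monkey Vero 766 cells exposed to an 11-point compound series. Surviving cells are quantified by CellTiter Glo luminescence after 72 h.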
Assay [11] is described as follows: Viability qHTS for inhibitors of the SERCaMP assay screened against the NCATS CANVASS Library (AID 1347400). Also: series mostly up to about 92 µM; nearly all actives have a fitted effect of over 70% in size. The method, boiled down:
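CellTiter-Glo luminescence readout after 48 h compound exposure (11-pnt qHTS series) of SH-SY5Y-GLuc SERCaMP MJH297 cells seeded at 1000 cells/well; bortezomib positive control.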

Assay [12] is described as follows: Redox Reaction Profiling qHTS: Assay Interference Panel against the NCATS CANVASS Library (AID 1347401). Also: potency is read from the fitted curve at half-maximal effect. The method in brief: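 Fluorescence read-out (525 nm excitation, 598 nm emission) at time zero and after 15 min in the dark tracked resorufin formation. Mix: 5 uM resazurin, 200 uM DTT, HEPES pH 7.3 buffer with NaCl.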
The nature of assay [13]: qHTS to identify inhibitors of the type 1 interferon - major histocompatibility complex class I in skeletal muscle: primary screen against the NCATS Pharmaceutical Collection (AID 1347407).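 Also: luminescence of HiBiT knocked into endogenous HLA-B as interferon-induced MHC class I level.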 The method in brief:
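A qHTS format is used: 8-point, 1:5 compound series with 46 uM top final concentration, applied alongside 4 ng/ml IFN-beta to HLA-B*08:01-HiBiT knock-in myoblasts. Luminescence is measured after 24 h treatment.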

Assay [14] is described as follows: qHTS to identify inhibitors of the type 1 interferon - major histocompatibility complex class I in skeletal muscle: primary screen against the NCATS Mechanism Interrogation Plate v5.0 (MIPE) Libary (AID 1347411). Also: nearly all actives have a fitted effect of over 65% in size. The method in brief: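 HLA-B HiBit myoblasts, dexamethasone-free medium + 4 ng/ml IFN-b, 24 h compound, 11-pt 1:3 from 46 uM final. Readout: Nano-Glo HiBiT lytic luminescence after 10 min lysis, RT.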

The target in assay [15] is Protein phosphatase 1D (Homo sapiens) (UniProt O15297). Briefly: RapidFire Mass Spectrometry qHTS Assay for Modulators of WT P53-Induced Phosphatase 1 (WIP1) (AID 1347424). Also: series mostly up to about 63 µM. The method in brief:
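RapidFire MS readout of dephosphorylated VEPPL-S-QETFS product, with 1 uM isotope-labelled peptide standard. Reaction: 10 nM WIP1, 2 uM phosphopeptide substrate, 5 min, room temperature, after 1 h compound preincubation; stopped with 0.5% formic acid.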

Assay [16] is described as follows: qHTS to identify inhibitors of the type 1 interferon - major histocompatibility complex class I in skeletal muscle: primary screen against the NCATS LOPAC collection (AID 1347405).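 Also: human myoblasts with HiBiT tag on endogenous HLA-B stimulated by IFN-beta; lytic HiBiT luminescence reporting HLA-B protein level.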 Also: potency is read from the fitted curve at half-maximal effect. The method in brief: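 HLA-B HiBiT myoblasts, IFN-b 4 ng/ml, dexamethasone-free medium; compounds 7-pt 1:4.3 titration, top 46 uM final; 24 h at 37 C; Nano-Glo HiBiT lytic reagent, 10 min RT, luminescence.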

Assay [17] can be described thus: qHTS for inhibitors of adenylyl cyclases using a fission yeast platform: a pilot screen against the NCATS LOPAC library (AID 1347410). The method, boiled down: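 Inhibition of GNAS-stimulated AC9 activity in S. pombe was inferred from derepression of a PKA-repressed fbp1-GFP reporter, measured as cytometric fluorescence after 18 h at 30C with compounds at up to 57 µM.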

Assay [18] can be described thus: Validation qHTS assay for inhibitors of Activation Induced Cytidine Deaminase (AID): UDG Counterscreen signal (AID 1347427). The method in brief:
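Fluorescence at 560 nm excitation, 665 nm emission reports UDG signal after 250 mM NaOH (2x) addition and 30 min. Enzymes (AID 1 uM, UDG 2 U/mL, at 4/3x) preincubated 10 min with compound, then 4 h with 4x 250 nM DJC20/DJC23 substrate at room temperature.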

The target of assay [19] is Single-stranded DNA cytosine deaminase (Homo sapiens) (UniProt Q9GZX7). Briefly: Validation qHTS assay for inhibitors of Activation Induced Cytidine Deaminase (AID): AID signal (AID 1347429). The method in brief: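 AID+UDG coupled FRET deamination; cpds up to 114 uM final; DJC20/DJC23 substrate, 4 hr RT; NaOH stop, 30 min RT; read Ex 540/Em 590.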
Single-stranded DNA cytosine deaminase (Homo sapiens), sequence (Q9GZX7 whole entry, looked up): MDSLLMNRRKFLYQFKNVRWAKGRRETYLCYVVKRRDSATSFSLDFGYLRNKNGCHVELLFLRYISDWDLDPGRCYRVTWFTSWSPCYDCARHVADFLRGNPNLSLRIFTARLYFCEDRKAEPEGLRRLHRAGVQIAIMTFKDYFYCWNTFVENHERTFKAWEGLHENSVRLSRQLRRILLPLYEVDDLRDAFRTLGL

Protein phosphatase 1D (Homo sapiens), sequence (O15297 whole entry, looked up): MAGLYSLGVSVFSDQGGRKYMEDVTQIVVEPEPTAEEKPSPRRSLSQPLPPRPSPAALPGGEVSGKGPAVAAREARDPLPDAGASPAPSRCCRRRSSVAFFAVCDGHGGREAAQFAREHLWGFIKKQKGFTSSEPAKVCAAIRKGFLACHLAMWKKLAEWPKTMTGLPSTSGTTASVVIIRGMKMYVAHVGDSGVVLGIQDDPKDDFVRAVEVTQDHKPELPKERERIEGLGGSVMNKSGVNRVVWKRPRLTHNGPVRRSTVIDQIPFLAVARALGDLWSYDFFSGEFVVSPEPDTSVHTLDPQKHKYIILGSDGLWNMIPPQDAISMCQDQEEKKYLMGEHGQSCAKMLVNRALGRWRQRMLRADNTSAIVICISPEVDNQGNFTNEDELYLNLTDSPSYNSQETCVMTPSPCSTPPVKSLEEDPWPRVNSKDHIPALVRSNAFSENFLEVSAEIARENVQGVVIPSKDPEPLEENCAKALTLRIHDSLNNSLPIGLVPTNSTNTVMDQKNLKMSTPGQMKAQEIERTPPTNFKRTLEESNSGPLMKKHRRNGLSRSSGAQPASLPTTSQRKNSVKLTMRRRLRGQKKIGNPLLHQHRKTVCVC

In the case of `O=c1cc(-c2ccccc2)oc2cc(O)c(O)c(O)c12`, the call in assay [1], in assay [2], in assay [3], in assay [4], in assay [5] and in assay [6] was inactive. In addition, the call in [7], in [9], in [10] and in assay [11] was inactive. The Potency result in assay [8] and in [12] was “inactive” in each case.

`CN(C)c1cc(NC(=O)CNC(C)(C)C)c(O)c2c1C[C@@H]1C[C@H]3[C@H](N(C)C)C(=O)C(C(N)=O)=C(O)[C@@]3(O)C(=O)C1=C2O`: in assay [13], the Potency result was “inactive”.

Turning to `O=C(O)C(O)Cc1ccc(O)c(O)c1` (stereo not drawn), the molecule was classed as inactive in [1], in assay [2], in assay [3], in assay [4], in [5] and in [6]. The molecule was classed as inactive in assay [7], in assay [9], in assay [10] and in assay [11]. Further, the Potency in [12] was 15.2 µM (active). In addition, in assay [14], the Potency result is “inactive”.

For the molecule `C[N+](C)(C)CC(=O)O`, the Potency result in [13] and in assay [14] was “inactive” each time. Besides, the molecule was called inactive in assay [15].

Consider `CC(=O)CCCCn1c(=O)c2c(ncn2C)n(C)c1=O`, for which the Potency entry in assay [16], in [13] and in assay [19] was “inactive” in each case. Further, the call in assay [17], in assay [15] and in assay [18] was inactive.

Take `CCCCC1C(=O)N(c2ccccc2)N(c2ccccc2)C1=O`: the Potency in [16] is 15.8 µM (active). Moreover, the result in assay [17] and in assay [18] was inactive. Besides, the Potency entry in [19] is “inactive”.

Turning to `CCn1cc(C(=O)O)c(=O)c2ccc(C)nc21`, the Potency result in assay [16], in assay [13] and in assay [19] was “inactive” in each case. Also, the molecule was called inactive in [17], in [15] and in assay [18].

Take `COc1ccccc1N1CCN(CCCNc2cc(=O)n(C)c(=O)n2C)CC1`: the Potency result in assay [16], in assay [13] and in assay [19] was “inactive” in each case. For the same molecule, the call in [17], in assay [15] and in [18] was inactive.

As for `CC1=C(/C=C/C(C)=C/C=C/C(C)=C/C(=O)Nc2ccc(O)cc2)C(C)(C)CCC1`, the Potency result in assay [13] and in [19] was “inactive” throughout. Also, the result in [17] and in [18] was inactive.

As for `CN(C)CCC(c1ccccc1)c1ccccn1` (stereo not drawn), the Potency entry in assay [16], in [13] and in assay [19] was “inactive” throughout. Moreover, the molecule was called inactive in [17], in assay [15] and in assay [18].

In the case of `O=C1NC(=O)C(c2ccccc2)(c2ccccc2)N1`, the Potency entry in assay [16], in [13] and in assay [19] was “inactive” in each case. For the same molecule, the molecule was called inactive in [17], in [15] and in [18].

Regarding `COc1ccc2cccc(CCNC(C)=O)c2c1`, the Potency result in [13] and in [14] was “inactive” each time. For the same molecule, the outcome in assay [15] was inactive.

Consider `COc1ccc(Cc2nccc3cc(OC)c(OC)cc23)cc1OC`, for which the Potency result in assay [16] and in assay [19] was “inactive” in each case. Besides, the result in assay [17] and in [18] was inactive.

As to `Clc1ccc(Cn2c(CN3CCCC3)nc3ccccc32)cc1`, the Potency result in [16], in assay [13], in [14] and in [19] was “inactive” in each case. Besides, the molecule was classed as inactive in [17], in assay [15] and in [18].

Regarding `COc1cc2ncnc(Nc3ccc(F)c(Cl)c3)c2cc1OCCCN1CCOCC1`, the Potency entry in assay [13] and in assay [14] was “inactive” throughout. In addition, the molecule was classed as inactive in [15].
